Molecules are shown by their SMILES. “And” between values parts separate entries of the source, which are not always exact repeats. Equal entries are not always repeated. Results filed as inconclusive are left out. Values without a mark were called inactive. The source made the active and inactive calls. The call rests on the fitted dose curve; in most records, active means well fitted cell-killing curve with a large enough effect in the repeat runs; inconclusive means weak or mixed curves, or effect the other way; inactive means flat fitted curve, though single readings scatter.
On the % scale 0 is the no-effect control and ±100 the full control effect; potency means the concentration at half of the fitted maximal effect.

This experiment is described as follows: qHTS RealTime-Glo MT Cell Viability Assay in HEK293 cells - 40 hour (AID 1224874). Further: nearly all actives have a fitted effect of over 50% in size. The note with it: RealTime-Glo luminescence; max response: active compounds read low. An excerpt: U.S. Tox21 Program National Center for Advancing Translational Sciences [NCATS] NIH Chemical Genomics Center [NCGC] U.S. Environmental Protection Agency [EPA] National Institutes of Environmental Health Sciences [NIEHS] National Toxicology Program [NTP] U.S. Food and Drug Administration [FDA] Tox21 Assay Overview: Measure of cell viability is critical in the cell-base assay. Analysis of cell viability is necessary for the characterization of cell responses to cytotoxic drugs and environmental stress. A RealTime-Glo MT Cell Viability Assay to monitor cell viability in real time of continues cell culture during 40 hours of compound treatment was used to screen Tox21 10K library compounds in Hek293 cells. The RealTime-Glo MT Cell Viability Assay is a nonlytic, homogeneous, bioluminescent method to measure cell viability in real time using a simple, plate-based method. The assay involves adding NanoLuc luciferase and a cell-permeant prosubstrate to cells in culture. Viable cells reduce the proprietary prosubstrate to generate a substrate for NanoLuc luciferase. This substrate diffuses from cells into the surrounding culture medium, where it is rapidly used by the NanoLuc Enzyme to produce a luminescent signal. The signal correlates with the number of viable cells, making the assay well suited for cytotoxicity studies.
Tox21 Assay Protocol Summary: The mixture of Hek293 cell suspension and reagents were dispensed at 600cells/6 ul/well in 1536-well tissue culture treated black solid bottom plates using a Multidrop dispenser. After the assay plates were incubated at a 37 C/5% CO2 incubator for 5 hours, 23 nL of compounds dissolved in DMSO, positive and negative controls was transferred to the assay plate by a pintool work station. The plates were incubated at 37 C for 40 hours. The luminescence intensity were measured at 0h, 8h, 16h, 24h, 32h and 40h time points using ViewLux plate reader during compound treatment.
Background: In qHTS, concentration-response curves come from the screen itself.
With `O=C1NC2CCCCN2C12CCN(CCCN1c3ccccc3CCc3ccc(Cl)cc31)CC2` (stereo not given), the Potency was 8.49 µM (active).
As to `CO[C@H]1C=CO[C@@]2(C)Oc3c(C)c(O)c4c(O)c(cc(O)c4c3C2=O)NC(=O)/C(C)=C\C=C/[C@H](C)[C@H](O)[C@@H](C)[C@@H](O)[C@@H](C)[C@H](OC(C)=O)[C@@H]1C`, the max response is -22.2%.
The same measure, in the same setting: the result for `COC(=O)[C@]1(C)CCC[C@@]2(C)[C@H]1CC=C1C=C(C(C)C)CC[C@@H]12` reads -2.95%; that for `C=CCCCCCCC=C`, 0.211%.
Still for that read-out and setting: the result for `CCO[Si](C)(C)OCC` reads -0.247%; that for `C[Si](C)(C)Cl`, 8.44%.
For `Clc1ccc(C(Cn2ccnc2)OCc2ccsc2Cl)c(Cl)c1` (stereo not given), the Potency is 16.9 µM (active).
The same measure, in the same setting: then `CCC(C)(C)c1cc(O)c(C(C)(C)CC)cc1O`, with 34.7 µM (active).
Turning to `O=C(c1ccccc1)c1cc(Cl)ccc1O`, the max response was -24.1%.
`O=S(=O)(O)CCCN1CCOCC1`: the max response was 12.7%.
As for `O=C1NCN(c2ccccc2)C12CCN(CCCC(c1ccc(F)cc1)c1ccc(F)cc1)CC2`, the Potency was 19 µM (active).
On to `NC(=O)c1ccccc1N`, for which the max response was -1.93%.
With `O=Cc1ccc(F)cc1`, the max response was 3.4%.
In the case of `CCCCN(C)C`, the max response is 1.09%.
Take `O=C(O)Cc1ccc(OCCNC[C@H](O)c2ccccc2)cc1`: the max response was 6.67%.
The same measure, in the same setting: then `c1ccc(Sc2ccccc2)cc1`, with 1.6%; and `CC(C)(C)c1n[nH]c(=O)n(N)c1=O`, with -0.732%.
As for `Cc1ccc(-n2[nH]c(C)c(N=Nc3cccc(-c4cccc(C(=O)O)c4)c3O)c2=O)cc1C`, the Potency is 21.3 µM (active).
For the compound `CC(=O)O[C@@H]1C[C@@H]2CC[C@@]1(C)C2(C)C`, the max response is 0.199%.
For `NC1(c2ccc(-c3nc4ccn5c(=O)[nH]nc5c4cc3-c3ccccc3)cc2)CCC1`, the Potency was 1.07 µM (active).
For the compound `O=S(O)O`, the max response is 7.9%.
The same measure, in the same setting: then `ClC/C=C\CCl`, with -46.5%.
`c1cc(OCC2CO2)cc(OCC2CO2)c1` (stereo not given): the Potency was 12.2 µM (active).
Turning to `COc1cccc(O)c1`, the max response was 11.4%.
For the compound `CN(C)CCN1CCOCC1`, the max response was 7.62%.
`COc1cc(C=C2CCC/C(=C\c3ccc(O)c(OC)c3)C2=O)ccc1O`: the Potency is 21.3 µM (active).
In the case of `CC[N+](CC)(CC)Cc1ccccc1`, the max response was 3.38%.
Regarding `O=C1C=CC(=O)N1c1ccccc1`, the Potency was 11 µM (active).
On to `CCc1c(Br)c(Br)c(Br)c(Br)c1Br`, for which the max response is 4.82%.
Same read-out and setting: the result for `c1cc2c3c(c1)ccc1cccc(c13)C2` reads -20.7%.
Same read-out and setting: the result for `O=C(O)CC(=O)O` reads 11.5%; that for `CCN(CC)CCSC(=O)C(c1ccccc1)c1ccccc1`, -12.3%; that for `CC(COC(=O)c1ccccc1)OC(=O)c1ccccc1` (stereo not given), -5.23%.
In the case of `CCC1(c2cnc[nH]2)Cc2ccccc2C1`, the max response was -4.11%.
On the same count and under the same terms, the result for `C=C/C=C/C=C/CCCCC` reads -0.0339%.
On to `CC(C)=CCCC(C)O` (stereo not given), for which the max response was 0.513%.
Still for that read-out and setting: then `NC(=O)C(=O)N/N=C/c1ccc([N+](=O)[O-])o1`, with 5.32%; and `OCCCCl`, with 8.9%.
For `CCN(CC)CCOc1ccc(C(O)(Cc2ccc(Cl)cc2)c2ccc(C)cc2)cc1` (stereo not given), the Potency is 10.7 µM (active).
For the compound `CN1[C@@H]2CC[C@H]1CC(OC(=O)C(CO)c1ccccc1)C2` (stereo not given in full), the max response is -0.934% and 16.5%.

(Values after PubChem BioAssay (Tox21).)
